# Data reported in PubChem BioAssay (NCI).
# About 83,000 compounds went through this panel and 20% of them were active in at least one assay; those are over-represented in the sample as a whole.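 Negative percent growth values reflect cell death: -40 means 40% of the cells present at the start died, and -100 means all died.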 Unmarked numbers belong to inactive results. The source made the active and inactive calls. Rule for the calls: active = growth percent below 10; inactive = the rest.
# Test system: OVCAR-5 ovarian
# Experiment: NCI-60 one-dose screen, 48 h (100 = growth as untreated, 0 = no growth, -100 = all killed)
# Conditions: 10 µM unless noted
row,Compound,growth
1,Cc1cc(N2CCOCC2)nc(N[C@@H]2CCC[C@H](Nc3ccnc4cc(Cl)ccc34)C2)n1,49.4%
2,COc1ccc(C2CC(c3ccc4ccccc4c3)=NN2/C=C2\SC(=S)N(NC(=O)Cc3ccccc3Nc3c(Cl)cccc3Cl)C2=O)cc1 (stereo not drawn),56.8%
3,CCC([N+](=O)[O-])S(=O)(=O)c1ccc(C)cc1 (stereo not drawn),88.2%
4,COc1ccc(/C=C2\Oc3cc(OCCCCN4CCCC4)ccc3C2=O)cc1,93.4%
5,NC(=NCCCC1(c2ccccc2)CCCC1)Nc1ccc(Cl)cc1,59.8%
6,COc1ccc(/C=C\c2cc(OC)c(OC)c(OC)c2)cc1OCC(=O)Nc1ccc2nc(C)sc2c1,112%
7,COc1ccc(C(=O)COc2ccc(/C=C3\COc4ccc(OC)cc4C3=O)cc2)cc1,108%
8,COc1cc(C2CC(=O)c3ccccc3N2)cc(OC)c1OC (stereo not drawn),103%
9,Cc1cc(N2CCN(c3ccnc4cc(Cl)ccc34)CC2)nc(N2CCOCC2)n1,108%
10,Cn1ncc2c(=O)nc3c(-c4ccccc4)n[nH]n3c21,109%
11,CC(C)CC1C(=O)N2CCC[C@H]2C2(O)O[C@](NC(=O)C3C=C4c5cccc6[nH]c(Br)c(c56)C[C@H]4N(C)C3)(C(C)C)C(=O)N12 (stereo partly drawn),69.6%
12,O=C(Cc1ccc(/C=C/C(=O)c2ncc[nH]2)cc1)Nc1ccc(F)cc1,49.1%
13,COc1cc(-c2nn(C)nc2-c2cc3ccccc3s2)cc(OC)c1OC,57.2%
14,CCOc1ccc(-n2nc(C(=O)Nc3ccccc3)nc2-c2cc(OC)c(OC)c(OC)c2)cc1,84.1%
15,Nc1n[nH]c2ccc([C@@H]3Nc4cc5c(cc4[C@H]4C6CCC(C6)[C@@H]34)C(=O)NC5)cc12 (stereo partly drawn),33.1%
16,COc1cccc(-c2nc(SCC(=O)Nc3ccc(C(=O)/C=C/c4ccc(OC)c(OC)c4)cc3)[nH]c(=O)c2C#N)c1,110%
17,CCCn1c(=O)[nH]c(N)c([C@H]2c3ccccc3Oc3[nH]c(=O)n(CCC)c(=O)c32)c1=O,99.4%
18,O=C1CC[C@H](c2ccc(O)c3c2C(=O)[C@@H]2O[C@@H]2C3=O)c2cccc(O)c21,99.6%
19,Cc1cn2c(/C=C3/C(=O)Nc4c3ccc3ccccc43)c(C(F)(F)F)nc2s1,43.4%

row,Compound,growth
1,O=c1nc2oc3ccc4ccccc4c3cc-2s1,53.3%
2,Cn1c(=O)[nH]c(=O)c2nc(CCC(=O)NCCC(=O)O)c(=O)[nH]c21,106%
3,COc1cc(C(=O)Oc2ccccc2OC(=O)c2cc(OC)c(OC)c(OC)c2)cc(OC)c1OC,97.4%
4,O=C1/C(=C/c2ccccc2O)N=C2SCCCN12,91.7%
5,CC(C)(C)CC(C)(C)c1ccc(OCCOCC[N+](C)(C)Cc2ccccc2)cc1,29.6%
6,O=Nc1c(O)c(Cl)cc2ccccc12,115%
7,COc1cc(Nc2cc(C)nc(N3CCN(c4ccnc5cc(Cl)ccc45)CC3)n2)cc(OC)c1,24.8%
8,O=C(CCCCC(=O)N/N=C\c1ccccc1O)N/N=C\c1ccccc1O,59%
9,C=C1c2nc3ccccc3n2C=C(c2cccc(Cl)c2)N1Cc1ccc(OC)cc1,35.3%
10,CN(CCCCCl)P(=O)(OCc1ccc([N+](=O)[O-])o1)C(F)(F)c1ccc(CC(=O)NC[C@@H](O)/C=C\[C@@H](O)[C@H](CO)Cc2ccccc2)cc1 (stereo partly drawn),111%
11,CCNc1ncnc2c1cnn2C1CCCO1 (stereo not drawn),102%
12,O=C(COc1ccc(-c2nc3cc(Cl)c(Cl)cc3[nH]2)cc1)N=Nc1c(O)[nH]c2ccccc12,53.6%
13,O=C(CN(C(=O)Cn1c(=O)n2nnnc2c2ccccc21)c1ccccc1C(F)(F)F)Nc1ccc(C(F)(F)F)cc1,106%
14,CCCCCCN(CCCCCC)C(=N)c1ccnc2ccccc12,77.4%
15,CN1CCN(c2nc(NCCCCNc3ccnc4cc(Cl)ccc34)c3ccccc3n2)CC1,112%
16,CC(=O)O[C@H]1[C@@H]2OC(=O)C(CSc3ccccc3)[C@@H]2C[C@H]2O[C@]2(C)CC/C=C(\C)CCC[C@@H]1C (stereo partly drawn),83.6%
17,CCCCC/C(C=C(C#N)C#N)=C/c1ccccc1,113%
18,COc1ccc(CN2c3ccccc3Oc3ccccc32)cc1F,86.7%
19,Nc1ccc(-c2cc3c(Nc4ccc(Oc5cccc(C(F)(F)F)c5)c(Cl)c4)ncnc3s2)cc1,93.4%

# Test system: OVCAR-4 ovarian
# Experiment: as above
# Conditions: 10 µM unless noted
row,Compound,growth
1,Cc1cc(N2CCOCC2)nc(N[C@@H]2CCC[C@H](Nc3ccnc4cc(Cl)ccc34)C2)n1,35.5%
2,COc1ccc(C2CC(c3ccc4ccccc4c3)=NN2/C=C2\SC(=S)N(NC(=O)Cc3ccccc3Nc3c(Cl)cccc3Cl)C2=O)cc1 (stereo not drawn),70%
3,CCC([N+](=O)[O-])S(=O)(=O)c1ccc(C)cc1 (stereo not drawn),93.6%
4,COc1ccc(/C=C2\Oc3cc(OCCCCN4CCCC4)ccc3C2=O)cc1,92.3%
5,NC(=NCCCC1(c2ccccc2)CCCC1)Nc1ccc(Cl)cc1,41.3%
6,COc1ccc(/C=C\c2cc(OC)c(OC)c(OC)c2)cc1OCC(=O)Nc1ccc2nc(C)sc2c1,43%
7,COc1ccc(C(=O)COc2ccc(/C=C3\COc4ccc(OC)cc4C3=O)cc2)cc1,92.1%
8,COc1cc(C2CC(=O)c3ccccc3N2)cc(OC)c1OC (stereo not drawn),97.4%
9,Cn1ncc2c(=O)nc3c(-c4ccccc4)n[nH]n3c21,100%
10,CC(C)CC1C(=O)N2CCC[C@H]2C2(O)O[C@](NC(=O)C3C=C4c5cccc6[nH]c(Br)c(c56)C[C@H]4N(C)C3)(C(C)C)C(=O)N12 (stereo partly drawn),41%
11,O=C(Cc1ccc(/C=C/C(=O)c2ncc[nH]2)cc1)Nc1ccc(F)cc1,36.6%
12,COc1cc(-c2nn(C)nc2-c2cc3ccccc3s2)cc(OC)c1OC,57.1%
13,CCOc1ccc(-n2nc(C(=O)Nc3ccccc3)nc2-c2cc(OC)c(OC)c(OC)c2)cc1,59.5%
14,Nc1n[nH]c2ccc([C@@H]3Nc4cc5c(cc4[C@H]4C6CCC(C6)[C@@H]34)C(=O)NC5)cc12 (stereo partly drawn),30.7%
15,COc1cccc(-c2nc(SCC(=O)Nc3ccc(C(=O)/C=C/c4ccc(OC)c(OC)c4)cc3)[nH]c(=O)c2C#N)c1,80.8%
16,CCCn1c(=O)[nH]c(N)c([C@H]2c3ccccc3Oc3[nH]c(=O)n(CCC)c(=O)c32)c1=O,64.6%
17,O=C1CC[C@H](c2ccc(O)c3c2C(=O)[C@@H]2O[C@@H]2C3=O)c2cccc(O)c21,72.4%
18,Cc1cn2c(/C=C3/C(=O)Nc4c3ccc3ccccc43)c(C(F)(F)F)nc2s1,51.3%

row,Compound,growth
1,O=c1nc2oc3ccc4ccccc4c3cc-2s1,62.5%
2,Cn1c(=O)[nH]c(=O)c2nc(CCC(=O)NCCC(=O)O)c(=O)[nH]c21,106%
3,COc1cc(C(=O)Oc2ccccc2OC(=O)c2cc(OC)c(OC)c(OC)c2)cc(OC)c1OC,105%
4,O=C1/C(=C/c2ccccc2O)N=C2SCCCN12,82.9%
5,CC(C)(C)CC(C)(C)c1ccc(OCCOCC[N+](C)(C)Cc2ccccc2)cc1,-16% (active)
6,O=Nc1c(O)c(Cl)cc2ccccc12,78.9%
7,O=C(CCCCC(=O)N/N=C\c1ccccc1O)N/N=C\c1ccccc1O,70.3%
8,C=C1c2nc3ccccc3n2C=C(c2cccc(Cl)c2)N1Cc1ccc(OC)cc1,32.4%
9,CN(CCCCCl)P(=O)(OCc1ccc([N+](=O)[O-])o1)C(F)(F)c1ccc(CC(=O)NC[C@@H](O)/C=C\[C@@H](O)[C@H](CO)Cc2ccccc2)cc1 (stereo partly drawn),95.2%
10,CCNc1ncnc2c1cnn2C1CCCO1 (stereo not drawn),108%
11,O=C(COc1ccc(-c2nc3cc(Cl)c(Cl)cc3[nH]2)cc1)N=Nc1c(O)[nH]c2ccccc12,-55.1% (active)
12,O=C(CN(C(=O)Cn1c(=O)n2nnnc2c2ccccc21)c1ccccc1C(F)(F)F)Nc1ccc(C(F)(F)F)cc1,97.1%
13,CCCCCCN(CCCCCC)C(=N)c1ccnc2ccccc12,67.6%
14,CN1CCN(c2nc(NCCCCNc3ccnc4cc(Cl)ccc34)c3ccccc3n2)CC1,68.5%
15,CC(=O)O[C@H]1[C@@H]2OC(=O)C(CSc3ccccc3)[C@@H]2C[C@H]2O[C@]2(C)CC/C=C(\C)CCC[C@@H]1C (stereo partly drawn),34.3%
16,CCCCC/C(C=C(C#N)C#N)=C/c1ccccc1,86.4%
17,Nc1ccc(-c2cc3c(Nc4ccc(Oc5cccc(C(F)(F)F)c5)c(Cl)c4)ncnc3s2)cc1,77.8%
